# Screening results as filed in PubChem.
# Only some compounds are listed: those with a hit (about 1.1% of all), similar ones and a draw of the others.
# HTR5A ag ctr: HTR5A agonists in luminescence cell assay, primary screen, counter-screen for OPRM1-OPRD1 heterodimer agonist project, full-deck HTS; 340,000 compounds, 0.61% hits; activation, % at 9.3 µM; cell-based; in the data active = activation mostly above about 9.5%, no sharp cut-off; inactive = mostly below about 7.6%;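 also: 0% = cells with vehicle only and 100% = reference agonist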
# OPRM1-OPRD1 ag: agonists of OPRM1-OPRD1 heterodimerization, primary screen, cell-based, luminescence. 340,000 compounds, 0.3% hits. Mu-type opioid receptor (Homo sapiens) + Delta-type opioid receptor (Homo sapiens), …. activation, % at 9.3 µM. cells. AID 504326, 2011; in the data active = activation above about 18%;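 also: 0% = vehicle-treated cells and 100% = reference agonist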
# MOR-DOR inv ag-1: inverse agonists of MOR-DOR heterodimerization, primary screen, cell-based, luminescence; Mu-type opioid receptor (Homo sapiens) + Delta-type opioid receptor (Homo sapiens), …; cell-based MOR-DOR heterodimer luminescence, inverse agonism; inhibition, % at 9.3 µM; 340,000 compounds, 0.21% hits; in the data active = inhibition above about 22%, passing the limit was not always enough;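 also: 0% = cells with DMSO and 100% = wells without cells with DMSO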
# HTR5A inv ctr: HTR5A inverse agonists in luminescence cell assay, primary screen, counter-screen for OPRM1-OPRD1 heterodimer inverse agonist project, full-deck HTS; 5-hydroxytryptamine receptor 5A (Homo sapiens), P47898; HTR5A cell line, inverse agonism; inhibition, % at 9.3 µM; 340,000 compounds, 0.083% hits; in the data active = inhibition mostly above about 23%, no sharp cut-off; inactive = mostly below about 18%;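 also: 0% = cells with DMSO and 100% = no-cell wells with DMSO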
# MOR-DOR inv conf: inverse agonists of MOR-DOR heterodimerization, confirmation, cell-based, luminescence; shares compounds with MOR-DOR inv ag-1; 580 compounds, 20% hits; cells expressing OPRM1/OPRD1 heterodimer; AID 504900, 2011; inhibition, % at 9.3 µM; in the data active = inhibition above about 32%;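 also: 0% = cells with DMSO and 100% = wells lacking cells with DMSO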
# HTR5A inv count: HTR5A inverse agonists, counter-screen for OPRM1-OPRD1 inverse agonist project, cell-based, luminescence; shares compounds with MOR-DOR inv ag-1; HTR5A-expressing cells, inverse agonism; inhibition, % at 9.3 µM; 580 tested, under 10 active;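 also: 0% = cells with DMSO and 100% = no-cell wells with DMSO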
# MOR-DOR inv ag-2: inverse agonists of MOR-DOR heterodimerization, counter-screen for HTR5A inverse agonist project, cell-based, luminescence | inhibition, % at 9.3 µM | 190 tested, under 10 active | AID 504912, 2011 | shares compounds with HTR5A inv ctr | U2OS counter-screen cells, complementation luminescence;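 also: 0% = cells with DMSO and 100% = wells without cells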
# HTR5A inv confrm: HTR5A inverse agonists, retest of hits, confirmation, cell-based, luminescence. shares compounds with HTR5A inv ctr. HTR5A-expressing cells, inverse agonism. inhibition, % at 9.3 µM. 190 tested, under 10 active. AID 504916, 2011;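 also: 0% = cells with DMSO and 100% = no cells with DMSO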
# Active calls of the source: *; i = inactive; nt = not tested or not shown. Unless noted, no rule for the calls is given here.
SMILES,HTR5A ag ctr,OPRM1-OPRD1 ag,MOR-DOR inv ag-1,HTR5A inv ctr,MOR-DOR inv conf,HTR5A inv count,MOR-DOR inv ag-2,HTR5A inv confrm
CN1CCN(c2ncnc3c2c(-c2ccccc2)cn3-c2ccc(F)cc2)CC1,-16,-6,27,39*,nt,nt,i,-36
CCN(CC)C(=O)CSc1nc2ccccc2c(=O)n1OC(C)C,8,-2,8,38*,nt,nt,i,11
CC(=O)N1CCc2ccccc2C1CC(=O)O (stereo not given),2,-1,6,43*,nt,nt,-13,-14
COc1ccc(CNC(=O)[C@]2(C)CCC[C@@]3(C)C4CC[C@@]5(C)C[C@]4(CCC32)CC5=O)cc1 (stereo not given in full),1,0,0,-4,nt,nt,nt,nt
O=C(CN1C(=O)C(=O)c2ccccc21)c1ccc(Cl)cc1,1,-8,46*,1,-79,-9,nt,nt
COc1ccc2oc(C(=O)Nc3nc(-c4ccccn4)cs3)c(C)c2c1,-3,0,0,-29,nt,nt,nt,nt
O=C(COC(=O)c1ccc(CO)cc1)c1ccc(S(=O)(=O)N2CCCCC2)cc1,-9,-10,38*,22,-352,-1,nt,nt
O=C(NC(c1ccc(Cl)cc1)c1cc(Cl)c2cccnc2c1O)c1cccnc1 (stereo not given),-11,-1,5,30*,nt,nt,0,-9
CC(C)(C)C(=O)NC(=S)NNC(=O)C(c1ccccc1)c1ccccc1,-15,-4,22,45*,nt,nt,2,23
O=C(Nc1ccccc1)/C(=C/c1cccc(Br)c1)NC(=O)c1ccco1,-6,-2,12,14,nt,nt,nt,nt
Cc1nn(C(C)C(=O)NC2CCCCC2)c(=O)c2nn(-c3ccccc3)c(C)c12 (stereo not given),4,-1,8,10,nt,nt,nt,nt
Cc1ccc2c(c1)C(=O)C(=O)N2Cc1ccc(F)cc1,-2,-7,39*,5,-28,-10,nt,nt
CCCCNC(=O)Cc1c(OC)ccc2cc(Br)ccc12,6,-1,4,34,nt,nt,nt,nt
COCCN(C(=O)COC(=O)c1cc(C)oc1C)c1c(N)n(Cc2ccccc2)c(=O)[nH]c1=O,-26,-1,3,65*,nt,nt,-8,-16
CSc1ccc(/C=N/n2c(Cc3ccc(Br)cc3)n[nH]c2=S)cc1,-13,6,-30,32*,nt,nt,-39,13
COc1ccc(C(=O)NC(=S)NCc2ccco2)cc1Br,-1,2,-9,0,nt,nt,nt,nt
CC(NC(=O)c1cc(F)c(F)c(F)c1F)c1ccc(-n2ccnc2)cc1 (stereo not given),10,1,-5,1,nt,nt,nt,nt
COC(=O)c1cn(NC(=O)c2cccc(F)c2)c(=O)c2ccccc12,-1,-1,5,-13,nt,nt,nt,nt
CCOc1cc(/C=C2\CCC/C(=C\c3cc(Cl)c(O)c(OCC)c3)C2=O)cc(Cl)c1O,-21,-3,13,46*,nt,nt,i,-20
COc1ccc(N2CCN(C(=O)CCCOc3cc(=O)n(C)c4ccccc34)CC2)cc1,-6,-7,34*,17,-1,-4,nt,nt
CCOc1cc(C(=O)N/N=C/c2ccoc2)cc(OCC)c1OCC,4,-3,10,-13,nt,nt,nt,nt
COc1cc(N=Nc2c(O)c3ccccc3[nH]c2=O)c(OC)cc1N=Nc1ccccc1,6,-2,8,-22,nt,nt,nt,nt
Cc1ccc(S(=O)(=O)Nc2cccc3cccnc23)cc1,-6,-7,44*,11,11,5,nt,nt
O=C(c1ccco1)C(O)c1ccco1 (stereo not given),-10,-14,70*,35*,-444,-54,nt,nt
